LDHA inh: qHTS assay for inhibitors of human lactate dehydrogenase; L-lactate dehydrogenase A chain (Homo sapiens), P00338; purified LDHA, NADH/diaphorase-resazurin fluorescence; active compounds read low; activity change, % (values are at about 110 or 230 µM); actives 0.15% (n = 480,000); in the data active means activity change below about -30%; inconclusive means mostly about -25% to -30%;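 further: plate controls were DMSO wells for no effect and wells without enzyme for full effect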
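Enzyme activity of human lactate dehydrogenase 5 (2 nM; 0.06 mM NADH, 0.2 mM pyruvate, 5 min, RT) is measured via a resazurin/diaphorase fluorescence readout of residual NADH.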
IL-1B inflam inh: qHTS for Inhibitors of Inflammasome Signaling: IL-1-beta AlphaLISA Primary Screen. THP-1 LPS/ATP IL-1B secretion, AlphaLISA, 16 h; active compounds read low. activity change, % at 57.5 µM. actives 4.7% (n = 360,000); in the data active means activity change below about -50%; inconclusive means mostly about -30% to -49%
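THP-1 cells pretreated 1 hr with compounds (up to 57.5 uM final), then stimulated with LPS (250 ng/mL final) plus ATP (1.25 mM final); secreted IL-1B measured by AlphaLISA after 16 hr, decreased signal indicating inhibition.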
RORg inh: qHTS for inhibitors of ROR gamma transcriptional activity. Nuclear receptor ROR-gamma (Mus musculus), P51450. Drosophila S2 Gal4-RORgamma UAS-luciferase reporter, 20 h. Potency, µM (top dose mostly 53.6 µM), for the others: top-dose activity change, negative = inhibition, hits mostly inhibitors. actives 5.4% (n = 310,000). AID 2551, 2010; further: potency means the concentration at half of the fitted maximal effect; nearly all actives have a fitted effect of over 60% in size
Target sequence (P51450 whole entry, looked up, the tested form may be a part): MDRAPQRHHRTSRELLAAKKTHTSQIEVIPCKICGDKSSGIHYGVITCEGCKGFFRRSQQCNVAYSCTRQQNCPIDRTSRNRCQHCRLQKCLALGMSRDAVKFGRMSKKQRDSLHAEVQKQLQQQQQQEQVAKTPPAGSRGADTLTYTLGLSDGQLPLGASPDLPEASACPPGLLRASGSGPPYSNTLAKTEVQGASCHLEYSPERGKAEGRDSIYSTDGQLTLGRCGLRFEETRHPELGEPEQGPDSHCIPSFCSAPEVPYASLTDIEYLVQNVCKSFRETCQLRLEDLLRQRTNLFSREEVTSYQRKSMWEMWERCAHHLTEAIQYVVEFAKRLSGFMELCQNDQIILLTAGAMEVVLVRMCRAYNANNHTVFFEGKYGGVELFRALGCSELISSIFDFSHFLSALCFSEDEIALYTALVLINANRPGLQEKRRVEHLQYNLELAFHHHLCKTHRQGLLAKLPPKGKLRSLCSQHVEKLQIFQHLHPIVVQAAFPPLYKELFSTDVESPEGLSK
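Schneider cells (Drosophila), stable Gal4 DBD–ROR gamma + UAS-luc; 1 hr cmpd preincubation; Cu2+ induction 700 uM final; 20 hr ambient; luminescence.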
VP16 counter: VP16 counterscreen qHTS for inhibitors of ROR gamma transcriptional activity; Drosophila S2 Gal4-VP16 UAS-luciferase, luminescence, 20 h; Potency, µM (series often up to 53.6 µM), without a hit: at the highest dose activity, negative = inhibition, usual class: inhibitors; actives 3.5% (n = 310,000); AID 2546, 2010;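 further: Gal4-VP16 expression switched on by copper sulfate through the metallothionein promoter; potency means the concentration at half of the fitted maximal effect; nearly all actives have a fitted effect of over 50% in size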
DT40 TDP1 no CPT: qHTS for Inhibitors of human tyrosyl-DNA phosphodiesterase 1 (TDP1): qHTS in cells in absence of CPT | DT40 Tdp1-/- hTDP1 cells, no CPT, ATP luminescence, 48 h | Potency, µM (highest dose often 46.2 µM), without a hit: top-dose activity change, negative = growth inhibition, actives largely listed as inhibitors | actives 15% (n = 420,000); further: potency means the concentration at half of the fitted maximal effect; nearly all actives have a fitted effect of over 55% in size
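Growth kinetics read by CellTiter-Glo luminescence after ≥48 hr at 37 °C. Cells: DT40 Tdp1-/- stably carrying human TDP1, 400 per well, compound exposure in the absence of CPT (DMSO vehicle).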
DT40 TDP1 CPT: qHTS for Inhibitors of human tyrosyl-DNA phosphodiesterase 1 (TDP1): qHTS in cells in presence of CPT | chicken DT40 Tdp1-/-;hTDP1 cells + 20 nM CPT, ATP luminescence, 48 h | Potency, µM (doses to about 46.2 µM), without a hit: at the top dose activity change, negative = growth inhibition, hits mostly inhibitors | actives 12% (n = 420,000) | AID 686979, 2013; further: potency means the concentration at half of the fitted maximal effect; nearly all actives have a fitted effect of over 55% in size
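Chicken DT40 Tdp1-/- cells stably complemented with human TDP1 were seeded at 400 cells/well in medium containing 20 nM camptothecin, exposed to pin-transferred compounds, and grown at 37 °C for at least 48 hr. Viability was read as ATP luminescence.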
An asterisk follows results filed as active; [ ] = remark or other dose. An excerpt weighted towards active compounds, which were near 18% of everything screened. Unless noted, the call rests on the fitted dose curve; in most records, active means well fitted curve in the direction sought with a large enough effect; inconclusive means small, poorly fitted or top-dose-only effect, or another doubt; inactive means no such curve, though single readings can be large; an effect the other way counts as inactive or inconclusive. Unless noted, on the % scale 0 is the no-effect control and ±100 the full control effect.

`Cc1cccc(NC(=O)C2CCCN2/C=C/C(=O)C(F)(F)F)c1` (stereo unspecified) gave LDHA inh 12.
For CCn1c(Cn2nnc(-c3cccc(F)c3)n2)nc2cc(S(=O)(=O)N3CCCCC3)ccc21 the results were LDHA inh -2.
COc1ccc(C(=O)NN=C(Cc2ccccc2)Cc2ccccc2)cc1OC was read as LDHA inh -4, IL-1B inflam inh 6, RORg inh 11µM*, VP16 counter inconclusive, DT40 TDP1 no CPT inconclusive and DT40 TDP1 CPT inconclusive.
CC#Cc1cc2c(cc1O)CCC1C2CCC2(C)C(O)CCC12 (stereo unspecified) was read as LDHA inh 21, IL-1B inflam inh 0, DT40 TDP1 no CPT 2.3µM* and DT40 TDP1 CPT 2.9µM*.
O=C(CN1CCN(c2ccccc2)CC1)Nc1ccncc1 was read as LDHA inh 0, IL-1B inflam inh 24, RORg inh 20%, VP16 counter -19%, DT40 TDP1 no CPT 18µM* and DT40 TDP1 CPT inconclusive.
O=C1C2C3C=CC(C3)C2C(=O)N1c1cccc2cccnc12 (stereo unspecified) was read as LDHA inh -1, IL-1B inflam inh 13, RORg inh 12%, VP16 counter -1%, DT40 TDP1 no CPT inconclusive and DT40 TDP1 CPT -4%.
`O=C(CCc1c[nH]c2ccccc12)NC12CC3CC(CC(C3)C1)C2` gave LDHA inh 5.
`CCNC(=S)N1CCN(Cc2ccccc2)CC1` gave LDHA inh -16, IL-1B inflam inh -10, RORg inh -8%, VP16 counter 2%, DT40 TDP1 no CPT 23% and DT40 TDP1 CPT -18%.
COc1ccc(C(=O)NC(=S)Nc2ccc3c4c(cccc24)CC3)cc1OC was read as LDHA inh 6, IL-1B inflam inh 28, RORg inh 7.9µM*, VP16 counter inconclusive, DT40 TDP1 no CPT inconclusive and DT40 TDP1 CPT inconclusive.
Cc1ccc(C)c(Cn2c(=O)n(CCCC(=O)NCc3ccc4c(c3)OCO4)c(=O)c3sccc32)c1 was read as LDHA inh -9, DT40 TDP1 no CPT 15µM* and DT40 TDP1 CPT inconclusive.
For Cc1cc(N/N=C/c2cccnc2)nc(NCc2ccccc2)n1 the results were LDHA inh -1.
Screening Cc1cc(C=C2C(=O)CCCC2=O)c(C)n1-c1ccccc1 returned LDHA inh 0, IL-1B inflam inh -1, RORg inh 8.9µM*, VP16 counter -4%, DT40 TDP1 no CPT inconclusive and DT40 TDP1 CPT -9%.
Screening Cc1ccc(OCCCCNC(C)c2ccccc2)c(C)c1 (stereo unspecified) returned LDHA inh -13, IL-1B inflam inh -91*, RORg inh 27%[1.91 µM], VP16 counter -3%, DT40 TDP1 no CPT inconclusive and DT40 TDP1 CPT inconclusive.
For CCOc1cc(N2CCOCC2)c(OCC)cc1NC(=O)Cn1cnnn1 the results were LDHA inh 5, IL-1B inflam inh -4, DT40 TDP1 no CPT 17% and DT40 TDP1 CPT -13%.
For OC(c1ccccc1)c1ncc(-c2cccc(C(F)(F)F)c2)[nH]1 (stereo unspecified) the results were LDHA inh -4, IL-1B inflam inh 3, DT40 TDP1 no CPT inconclusive and DT40 TDP1 CPT inconclusive.
For C=C1C(=O)OC2C1CCC(C)=C1C(=O)C3OC3(C)C12 (stereo unspecified) the results were LDHA inh 0, IL-1B inflam inh -104*, DT40 TDP1 no CPT 0.18µM* and DT40 TDP1 CPT 0.058µM*.
Cc1c(C(=O)NCc2cccc(C(F)(F)F)c2)sc(=O)n1Cc1ccc(S(=O)(=O)N(C)C)cc1 was read as LDHA inh -2, IL-1B inflam inh inconclusive, DT40 TDP1 no CPT inconclusive and DT40 TDP1 CPT 21µM*.
Cc1ccc(NC(=O)CCNS(=O)(=O)c2cc(Br)cnc2N)cc1Cl was read as LDHA inh -3, IL-1B inflam inh inconclusive, RORg inh 21%, VP16 counter -1%, DT40 TDP1 no CPT inconclusive and DT40 TDP1 CPT inconclusive.
O=C(c1ccco1)N1N=C(c2ccc(Br)cc2)CC1(O)C(F)(F)F (stereo unspecified) was read as LDHA inh -8, IL-1B inflam inh -63*, RORg inh 7.1µM*, VP16 counter inconclusive, DT40 TDP1 no CPT inconclusive and DT40 TDP1 CPT -2%.
CCc1oc2ccccc2c1/C=C(/C#N)C(=O)NC1CC1 was read as LDHA inh -9.
O=C(Nc1ccc(C2=NCCN2)cc1)c1ccc(C(=O)Nc2ccc(C3=NCCN3)cc2)c([N+](=O)[O-])c1 was read as LDHA inh -36*, IL-1B inflam inh -6, RORg inh -1%, VP16 counter 2%, DT40 TDP1 no CPT 6.5µM* and DT40 TDP1 CPT 6.5µM*.
Screening Nc1nc(COC(=O)c2cccc(Cl)c2)nc2ccccc12 returned LDHA inh -3.
For Cn1ccnc1SCC(=O)c1ccc(Br)cc1 the results were LDHA inh -2, IL-1B inflam inh -9, RORg inh inconclusive, VP16 counter inconclusive, DT40 TDP1 no CPT inconclusive and DT40 TDP1 CPT -15%.
Screening O=C(C[n+]1cnn(CC(=O)c2ccc(Cl)cc2Cl)c1)c1ccc([N+](=O)[O-])cc1 returned LDHA inh -2, IL-1B inflam inh -71*, RORg inh -6%, VP16 counter -4%, DT40 TDP1 no CPT inconclusive and DT40 TDP1 CPT inconclusive.
CC(C)Cn1cc(NC(=O)NCc2ccccc2)c2ccccc2c1=O was read as LDHA inh 10, DT40 TDP1 no CPT inconclusive and DT40 TDP1 CPT inconclusive.
`CCOC(=O)C1=C(NC#N)OC(C)=C(C)C1c1ccc(O)cc1` (stereo unspecified) gave LDHA inh 4, IL-1B inflam inh 15, RORg inh -5%, VP16 counter -13%[0.365 µM], DT40 TDP1 no CPT 21µM* and DT40 TDP1 CPT 23µM*.
For Cc1cc2c(cc1C)-n1nnnc1C(N1CCN(c3ccccc3F)CC1)C(=O)N2 (stereo unspecified) the results were LDHA inh -1, IL-1B inflam inh 7, DT40 TDP1 no CPT 18µM* and DT40 TDP1 CPT 18µM*.
Screening Cc1ccc(-c2nc(CS(=O)CC(=O)NC3CCCC(C)C3C)c(C)o2)cc1 (stereo unspecified) returned LDHA inh -2, IL-1B inflam inh -54*, RORg inh -16%, VP16 counter 0%, DT40 TDP1 no CPT 11% and DT40 TDP1 CPT -17%.
`CCOc1ccc(C2C(C(=O)OC)=C(C)NC3=C2C(=O)c2ccccc23)cc1OC` (stereo unspecified) gave LDHA inh -5, DT40 TDP1 no CPT 21µM* and DT40 TDP1 CPT 18µM*.
